Source: PubChem BioAssay
Sampled rows, rich in hits. Any-hit rate of the full collection: about 4.1%.
tim23-1 inh – growth inhibitors of tim23-1 mutant yeast, primary screen, luminescence, uHTS. actives 1.3% (n = 330,000). inhibition, % at 20 µM. S. cerevisiae tim23-1 growth, BacTiter-Glo luminescence, 24 h;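 active = growth inhibition of the mutant yeast at or above 50%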;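 also: temperature-sensitive mutant grown at 25 °C; plate controls were DMSO-treated mutant yeast for no effect and medium wells lacking yeast for full effect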
NLRP3 yeast inh – NALP3 inflammasome inhibitors in reconstituted yeast, primary screen, luminescence, uHTS; Yeast reconstituted NLRP3/ASC/caspase-1, beta-gal luminescence, 24 h; inhibition, % at 10 µM; actives 0.39% (n = 330,000); AID 2825, 2010;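 active = inhibition of 50% or more; inactive = inhibition below 50%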;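 also: plate controls were induced DMSO wells for no effect and uninduced yeast grown without galactose for full effect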
NALP1 yeast inh – NALP1 inflammasome inhibitors in reconstituted yeast, colorimetric, S. cerevisiae, triplicate retest; S. cerevisiae NALP1/ASC/caspase-1 growth, X-gal OD620, 72 h; actives 0.61% (n = 280,000); inhibition, % at 10 µM; AID 2071, 2009; in the data active = inhibition mostly above about 24%, no sharp cut-off; inactive = mostly below about 32%
TIM10 inh – growth inhibitors of isogenic TIM10 control yeast, primary screen, counter-screen for tim10-1 yeast inhibitor project, luminescence, uHTS; AID 463195, 2010; actives 1.4% (n = 330,000); S. cerevisiae TIM10 strain growth, BacTiter-Glo luminescence, 24 h; inhibition, % at 10 µM;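 active = inhibition of 40% or more at the single tested concentration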;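 also: wild-type TIM10 isogenic control strain grown at permissive 25 °C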
tim10-1 inh – growth inhibitors of tim10-1 mutant yeast, primary screen, luminescence, uHTS | S. cerevisiae tim10-1 ts strain growth, BacTiter-Glo, 24 h | inhibition, % at 20 µM | actives 2.2% (n = 330,000) | AID 463190, 2010;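 active = inhibition of at least 40%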;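 also: mutant grown at 25 °C; 0% = DMSO wells with yeast and 100% = wells holding no yeast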
tim10-1 conf – growth inhibitors of tim10-1 mutant yeast, confirmation, single concentration, luminescence, S. cerevisiae; shares compounds with tim10-1 inh; S. cerevisiae tim10-1 ts strain growth, BacTiter-Glo, 24 h; inhibition, % at 20 µM; actives 56% (n = 7,400); AID 463213, 2010;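 active = inhibition of yeast growth at or above a set limit in either of two repeat tests at 20 µM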;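 also: tim10-1 mutant grown at permissive 25 °C to find synthetic lethal compounds; 0% = DMSO yeast wells and 100% = medium wells without yeast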
TIM10 conf – growth inhibitors of wild-type TIM10 yeast, confirmation, counter-screen for tim10-1 synthetic lethality project, single concentration, luminescence, S. cerevisiae | shares compounds with TIM10 inh | inhibition, % at 10 µM | actives 63% (n = 4,600) | S. cerevisiae tim10 strain growth, BacTiter-Glo luminescence, 24 h;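 active = inhibition of yeast growth at or above a set limit in either of two replicates at 10 µM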;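 also: this counterscreen used the strain with wild-type TIM10; 0% = yeast with DMSO and 100% = medium wells lacking yeast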
* = called active by the depositor; · = no result given.

SMILES	tim23-1 inh	NLRP3 yeast inh	NALP1 yeast inh	TIM10 inh	tim10-1 inh	tim10-1 conf	TIM10 conf
COc1ccccc1N1CCN(Cc2ccc(O)c3ncccc23)CC1	31.3	46.1	-10.4	49.7*	41.7*	23.1	35.2*
Cc1c(Cl)cccc1NC(=S)N=Nc1c(O)n(CN2CCOCC2)c2ccccc12	39.9	36.3	10.6	53.2*	59.0*	48.7*	30.4*
O=C(Cc1ccc(Br)c2ccccc12)N/N=C/c1ccccn1	7.3	7.1	-10.2	40.1*	41.2*	21.0	32.0*
COCn1c(=O)c2c(nc(SC3=NCCS3)n2Cc2ccccc2C)n(COC)c1=O	39.6	2.3	17.6	42.8*	47.1*	19.4	35.0*
Cc1ccc(C)n1N1C(=O)/C(=C\c2ccc(Cl)cc2)SC1=S	6.7	-4.3	2.8	63.2*	69.2*	61.0*	63.5*
CCOC(=O)CSCC(=O)N1N=C(c2cccs2)CC1c1ccc(F)cc1 (stereo unspecified)	41.9	5.7	27.5	40.8*	46.5*	33.8*	-11.4
Cn1c(=O)c(=O)n(C)c2cc(N3CCCC3)c(NS(=O)(=O)c3ccc(Cl)cc3)cc21	7.7	-3.4	8.3	5.9	15.9	·	·
CCNC(=S)N(CCO)Cc1cc2cc3c(cc2[nH]c1=O)OCO3	4.0	11.8	13.0	-6.6	-5.4	·	·
O=C(O/N=C(/c1ccccc1)c1ccncc1)c1cccc(F)c1	37.5	6.7	-7.0	38.5	29.1	·	·
CC1(c2ccccc2)NC(=O)N(CC(=O)Nc2ccccc2C(=O)N2CCCCC2)C1=O (stereo unspecified)	2.8	-0.8	·	4.9	-7.7	·	·
Cc1cccc(-n2cc(CN(C)Cc3nccn3C)c(-c3cccc(F)c3)n2)c1	45.8	3.8	3.9	44.9*	43.2*	23.8	43.5*
CN(C)N1C(N)=C(C#N)C(c2ccc(Br)cc2)C2=C1CC(C)(C)CC2=O (stereo unspecified)	-1.9	-3.5	27.4	4.1	0.0	·	·
CC(=O)c1ccc(NC(=O)c2ccc([N+](=O)[O-])o2)cc1	-20.5	15.7	-2.3	80.8*	56.9*	42.9*	89.8*
COc1cccc2sc(N3CCN(C(=O)c4ccc([N+](=O)[O-])o4)CC3)nc12	-37.4	35.4	·	24.8	50.6*	27.9	·
CC(C)NC(=O)C(=O)Nc1ccc2c(c1)N(S(=O)(=O)c1cccs1)CCC2	35.0	11.8	·	25.7	43.2*	21.3	·
CCCNC(=O)c1ccccc1NC(=O)CN(c1ccccc1OCC)S(C)(=O)=O	-1.0	-7.2	3.8	12.2	12.1	·	·
CCN1C(=O)c2cccc3c(S(=O)(=O)NCC4CCCO4)ccc1c23 (stereo unspecified)	14.2	6.1	20.9	-11.4	6.2	·	·
O=C(COC(=O)c1ccc(Cl)c(S(=O)(=O)N2CCOCC2)c1)NCc1ccco1	12.7	13.1	·	1.5	0.7	·	·
COc1ccccc1NC(=O)NCC(c1ccco1)N1CCCCC1 (stereo unspecified)	6.4	1.7	-5.9	4.5	8.8	·	·
Cc1ccsc1/C=C(\C#N)C(=O)NCCCN1CCOCC1	-0.3	7.5	16.0	-7.1	16.2	·	·
Cc1csc2ncnc(N3CCN(C(=S)Nc4ccc(C(F)(F)F)cc4)CC3)c12	21.0	18.2	-0.6	23.1	27.6	·	·
Cc1ccccc1N=Nc1c(C)[nH]n(C(N)=S)c1=O	31.5	18.7	25.0	31.3	41.3*	25.5	·
COc1ccc(-n2nc(C(=O)NCC(=O)NCCC3=CCCCC3)c3ccccc3c2=O)cc1OC	5.7	12.4	9.3	18.1	3.8	·	·
COc1ccccc1-n1c(SCC(=O)c2ccc(O)cc2O)nc2cc([N+](=O)[O-])ccc21	38.9	17.2	25.9	3.6	40.5*	29.0	·
Nn1c(Nc2ccccc2)nc2sc3c(c2c1=O)CCCC3	22.7	7.6	2.8	51.1*	45.2*	24.1	25.0
SMILES	tim23-1 inh	NLRP3 yeast inh	NALP1 yeast inh	TIM10 inh	tim10-1 inh	tim10-1 conf	TIM10 conf
CC(C)(C)n1[nH]c2c3c(ccc2c1=O)C(=O)c1ccccc1C3=O	27.6	21.0	0.7	65.5*	45.3*	40.2*	57.1*
C=CCn1c(SCC(=O)C(C)(C)C)nnc1-c1cccs1	18.5	7.2	23.6	0.5	17.4	·	·
O=C(NCc1ccccc1)C1CCN(S(=O)(=O)c2ccc(Cl)cc2)CC1	3.1	-3.6	4.8	18.0	18.6	·	·
O=C(COc1cccc(C(F)(F)F)c1)Nc1ccc(S(=O)(=O)N2CCCCC2)cc1	32.6	18.9	·	44.9*	43.3*	49.3*	59.0*
Cc1ccc(-c2[nH]nc(N)c2N=Nc2ccccc2C)cc1	19.8	28.6	0.1	45.1*	56.3*	-0.4	45.8*
Cc1ccc(OCC(=O)N/N=C/c2cccc3cccnc23)cc1	49.1	23.9	0.1	4.2	31.4	·	·
CC12CC3CC(C)(C1)CC(C(=O)NCc1cccnc1)(C3)C2	23.5	16.2	4.4	-5.6	10.5	·	·
O=C(NCCCN1CCCC1=O)c1ccc(S(=O)(=O)Nc2cccc(C(F)(F)F)c2)cc1	-9.0	3.5	·	5.5	-9.1	·	·
Cc1onc(-c2ccccc2)c1C(=O)Nc1nnc(C(C)(C)C)s1	15.9	-3.0	4.0	19.1	11.2	·	·
O=C(Nc1ccccc1C(=O)NCc1ccccc1)c1ccccc1	36.3	11.4	20.5	45.6*	47.3*	42.0*	27.4
Cc1cc(C)nc(SCC(=O)Nc2nc(-c3ccccc3)c(-c3ccccc3)o2)n1	0.8	-17.8	11.8	-10.6	-50.8	·	·
CCCCCc1c(C)nc(Nc2nc(C)c3cc(OC)ccc3n2)[nH]c1=O	9.3	19.6	11.6	16.1	7.4	·	·
CCN(CC)CCn1nc2c3c(cccc3c1=O)-c1ccccc1-2	-30.6	-30.5	20.3	-0.6	2.8	·	·
CCCc1cc(NCc2ccccn2)n2nc(C)c(-c3ccccc3)c2n1	45.4	25.7	3.6	46.7*	43.1*	57.8*	76.2*
O=C(COC(=O)c1cnccn1)Nc1ncc(C(F)(F)F)cc1Cl	-7.6	11.6	·	-0.6	-4.9	·	·
CC(C)CCNC(=O)COC(=O)/C=C/c1ccc2ccccc2n1	48.3	9.2	-7.2	45.1*	49.4*	42.0*	41.0*
COc1ccccc1Cn1c(=O)c2ccccc2n2c(Sc3ncnc4sccc34)nnc12	45.1	-7.0	12.6	44.9*	43.3*	34.5*	29.9
CC(C)(C)C1=CC(=Nc2ccccc2N)C=C(C(C)(C)C)C1=O	5.6	1.5	24.6	-3.9	6.7	·	·
COc1cccc(N=Nc2ccc3cccnc3c2O)c1	43.3	30.7	17.5	14.0	12.7	·	·
